Experiment [1] in a line: NCI Yeast Anticancer Drug Screen. Data for the rad50 strain (AID 155).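 Also: 0% = growth of vehicle-only cultures of the same strain.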 As to conditions: S. cerevisiae rad50 strain growth inhibition, stronger effect = higher value. Put shortly:
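A DNA repair-deficient yeast mutant serves as the test organism; compound-induced growth inhibition is calculated against vehicle-treated cells.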

A short description of experiment [2]: NCI Yeast Anticancer Drug Screen. Data for the mec2-1 strain (AID 157). As to conditions: S. cerevisiae mec2-1 strain, stronger effect = higher value. Put shortly:
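Vehicle-treated cultures served as reference for growth inhibition of compound-exposed mec2-1 yeast.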

Experiment [3] is described as follows: NCI Yeast Anticancer Drug Screen. Data for the sgs1 mgt1 strain (AID 161).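 Also: 0% = growth of cultures given vehicle only.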 To be noted: S. cerevisiae sgs1 mgt1 strain, stronger effect = higher value. In outline:
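Test agents were incubated with a DNA-repair-mutant yeast strain. Growth was then read and compared against vehicle-treated controls.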

The nature of experiment [4]: NCI Yeast Anticancer Drug Screen. Data for the cln2 rad14 strain (AID 165).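 Also: 0% = growth equal to vehicle treated cultures.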 As to conditions: S. cerevisiae cln2 rad14 strain, stronger effect = higher value. In outline:
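Each compound was tested on cln2 rad14 yeast. Inhibition of growth was calculated against vehicle-exposed controls.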

A short description of experiment [5]: NCI Yeast Anticancer Drug Screen. Data for the bub3 strain (AID 167). As to conditions: S. cerevisiae bub3 mutant strain, stronger effect = higher value. Put shortly: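 Inhibition values come from growth of compound-treated mutant yeast normalised to vehicle-treated controls.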
Experiment [6] is described as follows: NCI Yeast Anticancer Drug Screen. Data for the mlh1 rad18 strain (AID 175). As to conditions: S. cerevisiae mlh1 rad18 strain growth inhibition, stronger effect = higher value. Put shortly:
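Vehicle-treated cultures served as the reference for growth inhibition in a yeast strain carrying DNA damage repair alterations exposed to each compound.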

The mark [7] stands for this setting: at 5.0 µM (retest, dose inferred, filed as 0.5).
Setting [8] is: at 50.0 µM (retest, dose inferred, filed as 5.0).

Values joined by “and” are separate entries in the source; they are usually repeats but may differ in a detail not shown here. Identical values can stand only once. This is part of a sample that, as a whole, favours compounds with a hit. Of some 79,000 tested, about 15% had one in any assay. Some compounds were tested as several samples or in several runs, with calls that do not always agree. Active and inactive are the calls of the source. Rule as the data show it: active = growth inhibition above about 70%; inactive = the rest.

Take `N=S(c1ccccc1[N+](=O)[O-])c1ccccc1[N+](=O)[O-]`: the growth inhibition in experiment [1] (setting [7]) was 13% (inactive) and 8% (inactive); in experiment [1] (setting [8]), 4% (inactive) and 52% (inactive); in experiment [1] (at 50.0 µM), 68.2% (inactive) and 54.1% (inactive); in experiment [2] (setting [7]), 2% (inactive) and 7% (inactive); in experiment [2] (setting [8]) it was 15% (inactive) and 53% (inactive); in experiment [2] (at 50.0 µM), 17.4% (inactive) and 22.4% (inactive). The growth inhibition in experiment [3] (setting [7]) is -24% (inactive) and 32% (inactive); in experiment [3] (setting [8]) it was 39% (inactive) and 77% (active); in experiment [3] (at 50.0 µM), 69.5% (inactive) and 75.5% (active); in experiment [4] (setting [7]), 8% (inactive) and 6% (inactive); in experiment [4] (setting [8]), 9% (inactive) and 49% (inactive); in experiment [4] (at 50.0 µM), 25.3% (inactive) and 61.9% (inactive). In addition, the growth inhibition is -7% (inactive) and 2% (inactive) in experiment [5] (setting [7]); -6% (inactive) and 73% (active) in experiment [5] (setting [8]); 36.9% (inactive) and 26.8% (inactive) in experiment [5] (at 50.0 µM); -14% (inactive) and 20% (inactive) in experiment [6] (setting [7]); -1% (inactive) and 83% (active) in experiment [6] (setting [8]); 79.8% (active) and 76.3% (active) in experiment [6] (at 50.0 µM).
With `Cc1ncc(C[n+]2cccc(CCO)c2C)c(N)n1`, the growth inhibition is 4% (inactive) and 16% (inactive) in experiment [1] (setting [7]); 31% (inactive) and 48% (inactive) in experiment [1] (setting [8]); 55.7% (inactive) and 46.5% (inactive) in experiment [1] (at 50.0 µM); 19% (inactive) and 11% (inactive) in experiment [2] (setting [7]); 60% (inactive) and 49% (inactive) in experiment [2] (setting [8]); 40.5% (inactive) and 38% (inactive) in experiment [2] (at 50.0 µM). For the same compound, the growth inhibition in experiment [3] (setting [7]) is -15% (inactive) and 10% (inactive); in experiment [3] (setting [8]), 62% (inactive) and 68% (inactive); in experiment [3] (at 50.0 µM) it was 87.5% (active) and 64% (inactive); in experiment [4] (setting [7]), 1% (inactive) and 9% (inactive); in experiment [4] (setting [8]), 24% (inactive) and 18% (inactive); in experiment [4] (at 50.0 µM), 58.1% (inactive) and 24.5% (inactive). Moreover, the growth inhibition in experiment [5] (setting [7]) was -4% (inactive) and 5% (inactive); in experiment [5] (setting [8]) it was 14% (inactive) and 36% (inactive); in experiment [5] (at 50.0 µM), 8.65% (inactive) and 29.9% (inactive); in experiment [6] (setting [7]), 10% (inactive) and 15% (inactive); in experiment [6] (setting [8]) it was 63% (inactive) and 48% (inactive); in experiment [6] (at 50.0 µM), 72% (active) and 71.2% (active).
As for `COC(=O)c1nnn(-c2ccc(S(N)(=O)=O)cc2)c1N`, the growth inhibition is -9% (inactive) in experiment [1] (setting [7]); -16% (inactive) in experiment [1] (setting [8]); 36.6% (inactive) in experiment [1] (at 50.0 µM); -4% (inactive) in experiment [2] (setting [7]); -10% (inactive) in experiment [2] (setting [8]); 19.6% (inactive) in experiment [2] (at 50.0 µM). Also, the growth inhibition in experiment [3] (setting [7]) was -9% (inactive); in experiment [3] (setting [8]), -20% (inactive); in experiment [3] (at 50.0 µM), 53.5% (inactive); in experiment [4] (setting [7]) it was 1% (inactive); in experiment [4] (setting [8]), 1% (inactive); in experiment [4] (at 50.0 µM), 18.7% (inactive). The growth inhibition in experiment [5] (setting [7]) is -22% (inactive); in experiment [5] (setting [8]), -7% (inactive); in experiment [5] (at 50.0 µM) it was -4.45% (inactive); in experiment [6] (setting [7]), -13% (inactive); in experiment [6] (setting [8]), -23% (inactive); in experiment [6] (at 50.0 µM) it was 64.9% (inactive).
Consider `O=C(CC1(O)C(=O)Nc2ccccc21)c1ccc(Cl)c(Cl)c1` (centres undefined), for which the growth inhibition in experiment [1] (setting [7]) was -5% (inactive); in experiment [1] (setting [8]), 26% (inactive); in experiment [1] (at 50.0 µM), 84% (active); in experiment [2] (setting [7]), -4% (inactive); in experiment [2] (setting [8]), 29% (inactive); in experiment [2] (at 50.0 µM), 39% (inactive). The growth inhibition was 1% (inactive) in experiment [3] (setting [7]); 41% (inactive) in experiment [3] (setting [8]); 73.4% (active) in experiment [3] (at 50.0 µM); -5% (inactive) in experiment [4] (setting [7]); -12% (inactive) in experiment [4] (setting [8]); 72% (active) in experiment [4] (at 50.0 µM). For the same compound, the growth inhibition was -4% (inactive) in experiment [5] (setting [7]); 31% (inactive) in experiment [5] (setting [8]); 77.2% (active) in experiment [5] (at 50.0 µM); -4% (inactive) in experiment [6] (setting [7]); 31% (inactive) in experiment [6] (setting [8]); 88.3% (active) in experiment [6] (at 50.0 µM).
For the compound `CC(C)N1CSC(=S)N(Cc2ccccc2)C1`, the growth inhibition in experiment [1] (setting [7]) is 55% (inactive); in experiment [1] (setting [8]) it was 91% (active); in experiment [1] (at 50.0 µM), 77.7% (active); in experiment [2] (setting [7]), 46% (inactive); in experiment [2] (setting [8]), 92% (active); in experiment [2] (at 50.0 µM) it was 81.5% (active). The growth inhibition in experiment [3] (setting [7]) was -5% (inactive); in experiment [3] (setting [8]), 98% (active); in experiment [3] (at 50.0 µM), 46.3% (inactive); in experiment [4] (setting [7]), 56% (inactive); in experiment [4] (setting [8]), 92% (active); in experiment [4] (at 50.0 µM), 19.5% (inactive). Besides, the growth inhibition was 6% (inactive) in experiment [5] (setting [7]); 92% (active) in experiment [5] (setting [8]); 88.2% (active) in experiment [5] (at 50.0 µM); 30% (inactive) in experiment [6] (setting [7]); 66% (inactive) in experiment [6] (setting [8]); 59.5% (inactive) in experiment [6] (at 50.0 µM).
As for `COC1CC2CCC(C)[C@](O)(O2)C(=O)C(=O)N2CCCCC2C(=O)OC(C(C)CC2CCC(O)C(OC)C2)CC(=O)C(C)C=C(C)C(OC(=O)CN(C)C)C(OC)C(=O)C(C)CC(C)/C=C/C=C/C=C\1C` (some centres undefined), the growth inhibition in experiment [1] (setting [7]) is 37% (inactive); in experiment [1] (setting [8]) it was 97% (active); in experiment [1] (at 50.0 µM), 89% (active); in experiment [2] (setting [7]) it was 46% (inactive); in experiment [2] (setting [8]), 97% (active); in experiment [2] (at 50.0 µM), 92.5% (active). For the same compound, the growth inhibition in experiment [3] (setting [7]) was 97% (active); in experiment [3] (setting [8]), 96% (active); in experiment [3] (at 50.0 µM), 92% (active); in experiment [4] (setting [7]), 95% (active); in experiment [4] (setting [8]), 94% (active); in experiment [4] (at 50.0 µM), 85.4% (active). For the same compound, the growth inhibition is 50% (inactive) in experiment [5] (setting [7]); 98% (active) in experiment [5] (setting [8]); 91.7% (active) in experiment [5] (at 50.0 µM); 97% (active) in experiment [6] (setting [7]); 96% (active) in experiment [6] (setting [8]); 89.8% (active) in experiment [6] (at 50.0 µM).
Consider `CCCC1=CCCC1`, for which the growth inhibition is 2% (inactive) in experiment [1] (setting [7]); 8% (inactive) in experiment [1] (setting [8]); 91.1% (active) in experiment [1] (at 50.0 µM); 2% (inactive) in experiment [2] (setting [7]); -6% (inactive) in experiment [2] (setting [8]); 92.5% (active) in experiment [2] (at 50.0 µM). For the same compound, the growth inhibition in experiment [3] (setting [7]) was -1% (inactive); in experiment [3] (setting [8]), 1% (inactive); in experiment [3] (at 50.0 µM), 50.9% (inactive); in experiment [4] (setting [7]) it was 0% (inactive); in experiment [4] (setting [8]) it was 2% (inactive); in experiment [4] (at 50.0 µM), 50% (inactive). The growth inhibition in experiment [5] (setting [7]) was 1% (inactive); in experiment [5] (setting [8]) it was 1% (inactive); in experiment [5] (at 50.0 µM), 96.8% (active); in experiment [6] (setting [7]), 0% (inactive); in experiment [6] (setting [8]), 5% (inactive); in experiment [6] (at 50.0 µM), 50.2% (inactive).
Regarding `O=C1NS(=O)(=O)c2ccccc21`, the growth inhibition was -9% (inactive) in experiment [1] (setting [7]); -81% (inactive) in experiment [1] (setting [8]); 23.3% (inactive) and 33% (inactive) in experiment [1] (at 50.0 µM); -30% (inactive) in experiment [2] (setting [7]); -32% (inactive) in experiment [2] (setting [8]); 13.6% (inactive) and -8.5% (inactive) in experiment [2] (at 50.0 µM). Besides, the growth inhibition in experiment [3] (setting [7]) was -11% (inactive); in experiment [3] (setting [8]), -43% (inactive); in experiment [3] (at 50.0 µM), -12.1% (inactive) and 24.2% (inactive); in experiment [4] (setting [7]) it was -2% (inactive); in experiment [4] (setting [8]), -17% (inactive); in experiment [4] (at 50.0 µM), 47.5% (inactive) and 29.4% (inactive). The growth inhibition in experiment [5] (setting [7]) was -29% (inactive); in experiment [5] (setting [8]), -122% (inactive); in experiment [5] (at 50.0 µM), 30.9% (inactive) and 50.3% (inactive); in experiment [6] (setting [7]) it was -6% (inactive); in experiment [6] (setting [8]), -43% (inactive); in experiment [6] (at 50.0 µM), -19.4% (inactive) and 20.9% (inactive).
